Sampled rows, rich in hits. Any-hit rate of the full collection: about 4.2%.
SW480 rereplic: induces DNA re-replication in SW480 colon adenocarcinoma cells; SW480 DNA re-replication, Hoechst DNA content imaging, 48 h; actives 1.8% (n = 340,000); AID 624297; Potency, µM (top dose mostly 46.1 µM), for inactives: at the top dose re-replication activation, usual class: activators; also: % of control where 0% means no effect; nearly all actives have a fitted effect of over 55% in size
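Per well, 250 cells were exposed to pinned compound for 48 hr. Nuclear DNA was visualised with Hoechst (40 min, 37 C) and total object intensity recorded by fluorescence scanning.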
Integrin act MD: activates integrin-mediated alleviation for muscular dystrophy; AID 624291; Potency, µM (highest dose often 38.3 µM), inactives show at the highest dose activation, usual class: activators; alpha7betagal myoblasts, beta-gal FDG fluorescence, 48 h; actives 0.064% (n = 350,000);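 also: 100% = response of the positive control SU9516; nearly all actives have a fitted effect of over 60% in size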
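alpha7betagal+/- myoblasts (passage 13, 250/well) treated 48 h at 37C with compounds at 1:260 dilution of DMSO stock. Lysed, then beta-galactosidase activity read as FDG fluorescence (ex 480/em 540) after 30 min, with pre-read for autofluorescence.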
Mito fusion act: inhibitors of mitochondrial division or activators of mitochondrial fusion; S. cerevisiae fusion-defective mutant growth rescue, CellTiterGlo 48 h; Potency, µM (top dose mostly 46.1 µM), inactives show at the top dose growth rescue (activation), most hits filed as activators; actives 0.23% (n = 320,000); AID 485298; also: % of control where 0% means no effect; nearly all actives have a fitted effect of over 45% in size
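Yeast fusion mutant, YPEG (non-fermentable carbon), compound, 48 h at 37C non-permissive; CellTiterGlo added, 10 min RT, luminescence read. Rescued growth = division inhibition.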
A-T KAP1 phos: potential ataxia-telangiectasia treatment. F2112 A-T fibroblasts, KAP-1 phosphorylation AlphaLISA; neocarzinostatin DNA damage 30 min before lysis. Potency, µM (top dose mostly 57.5 µM), for the others: at the top dose activation, hits mostly activators. actives 0.19% (n = 320,000). AID 485349; also: % of control where 0% means no effect; nearly all actives have a fitted effect of over 45% in size
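hTERT-immortalized A-T patient fibroblasts (F2112), 500 cells/well in OPTI-MEM, 1% FBS, got compounds for 60 min, then NCS for 30 min at 37C. Lysates were then assayed for phospho-KAP-1 by AlphaLISA (anti-pKAP1 donor, anti-KAP1 acceptor beads), 6 hr at 25C.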
MCF10A rereplic: DNA re-replication induction in MCF 10a cells | MCF 10A DNA re-replication, Hoechst nuclear intensity, 48 h | Potency, µM (titrated, usually from 46.1 µM), without a hit: top-dose activity, positive = re-replication, actives largely listed as activators | actives 2.9% (n = 350,000); also: % of control where 0% means no effect; nearly all actives have a fitted effect of over 50% in size
Numbers without * were called inactive; ? = inconclusive; nt = no result shown; [ ] = remark or other dose. Calls follow the shape of the dose curve; as a rule, active = well fitted activation curve with a large enough effect; inconclusive = small, poorly fitted or top-dose-only effect; inactive = no such curve, though single readings can be large or run the other way. Potency is read from the fitted curve at half-maximal effect.

SMILES	SW480 rereplic	Integrin act MD	Mito fusion act	A-T KAP1 phos	MCF10A rereplic
O=C(C[C@@H]1C/C=C\C[C@H](Cc2ccc(F)cc2)C(=O)OC[C@@H]2CCCN2C1=O)N[C@H](CO)Cc1ccccc1	3%	-3%	nt	2%	?
Cc1cc(-n2nc3ccc(Cl)cc3n2)c(O)c(C(C)(C)C)c1	6%	nt	nt	nt	-1%
CCN(CC)c1ccc([N+](=O)[O-])cc1C(=O)N1CCOCC1	-3%	10%	3%	7%	21%
COc1ccc(S(=O)(=O)N2CCOC23CCN(S(=O)(=O)c2cc(F)ccc2F)CC3)cc1	3%	-15%	15%	4%	2%
COC(=O)c1ccc(Cn2cnc3c(Cl)ncnc32)cc1	18%	-33%	nt	nt	24%
Cc1c(Cl)cccc1NC(=S)NCCc1ccccn1	-53%	-41%	-1%	8%	?
O=C(Nc1c2ccccc2nc2ccccc12)C(Cl)(Cl)Cl	?	-34%	-4%	?	13µM*
CCN(Cc1ccccc1)C(=O)C1CCN(CC2CC=CCC2)CC1 (stereo not drawn)	0%	-7%	-2%	-2%	22%
Cc1ccc(C(C)C)c(OCCN2CCc3ccccc3C2)c1	-3%[9.22 µM]	-35%	-9%	35µM*	?
CSCc1nnc(NC(=O)c2ccc(S(=O)(=O)N(CC(C)C)CC(C)C)cc2)o1	nt	nt	-2%	1%	nt
Cc1ccc([C@H]2C[C@@H](n3cc(-c4ccc(F)cc4)nn3)[C@H](O)CN2C(=O)C2CCCCC2)cc1	nt	-7%	nt	nt	nt
CCN(CC(=O)Nc1c(F)cccc1F)C(=O)CCc1nc2cc(S(=O)(=O)N3CCOCC3)ccc2n1C	0%	22%	1%	5%	-1%
Cn1ncc(Br)c1N1C(=O)CCC1=O	3%	?	3%	-2%	-1%
CCCCCCSc1cc(-c2nc3ccc(C)cn3c2NCc2ccccc2)ccc1OC	?	0%	25%	23%	?
CCOc1cc(Br)cc(/C=C2\SC(=Nc3ccccc3)NC2=O)c1O	-1%	11%	-2%	-2%	8.2µM*
CCCCCCOc1ccc(C(=O)O)cc1C#N	0%	-3%	?	0%	18µM*
COc1cc(/C=N/NC(=O)c2cccc(N3CCCC3=O)c2)ccc1O	?	8%	-15%	-2%	5%
CN(C)c1ccc(/C=N\NC(=S)SCN2C(=O)C3CCC(C)(C2=O)C3(C)C)cc1 (stereo not drawn)	?	-11%	-2%	-5%	7.3µM*
Cc1ccc(NC2=C/C(=N\S(=O)(=O)c3cccs3)c3ccccc3C2=O)c(C)c1	6.5µM*	-55%	-17%	-2%	6.5µM*
CC(C)c1nnc(NC(=O)CCS(=O)(=O)c2ccccc2)s1	30%	-58%	-6%	2%	?
CCN(CC)S(=O)(=O)c1ccc(OC)c(NC(=S)Nc2cccc(C)c2C)c1	3%	-12%	1%	6%	9%
Cc1c(C(=O)N2CCN(c3ccccc3F)CC2)sc2ncn(CC(=O)N3CCOCC3)c(=O)c12	-6%	-12%	0%	-2%	5%
Cc1cccc(N/C(N)=N/c2nc(C)cc(=O)[nH]2)c1	-5%	-13%	-1%	7%[11.5 µM]	-9%
Cc1nn(-c2ccccc2)c2c1C1(C(=O)Nc3ccccc31)N1C(=N2)Sc2ccccc21 (stereo not drawn)	-2%	10%	18µM*	-8%	19%
COc1ccc(N2CCN(C(=O)CCNS(=O)(=O)c3ccccc3)CC2)cc1	27%	-4%	7%	-2%	26µM*
SMILES	SW480 rereplic	Integrin act MD	Mito fusion act	A-T KAP1 phos	MCF10A rereplic
COC(=O)C1=CN(c2ccc(F)cc2)C=C(C(=O)OC)C1c1cccc([N+](=O)[O-])c1	25%	27%	-23%	20%	2%
c1cc2[nH]snc2c2nc(C3CC3)nc12	20%	27%	18%	5%	21µM*
O=C(Nc1ccccc1C(=O)Nc1ccc(Br)cn1)c1cccc([N+](=O)[O-])c1	-2%	20%	-1%	3%	0%
OCC1CCCCN1C(=S)Nc1ccc(Cl)cc1Cl (stereo not drawn)	?	2%	4%	5%	0.82µM*
COc1cccc(CNC(=O)Cn2ncc3c(=O)oc4ccccc4c32)c1	18%	-23%	1%	-6%	?
COc1ccc2nc(-c3ccccc3)cc(C(=O)OCC(=O)N3CCCCC3)c2c1	21µM*	33%	?	26%	-4%
Cc1ccc(NCCCCO)cc1C	25%	-30%	-1%	-10%	2%
COc1cccc(-c2cc(=O)c3cc(NC(=O)c4ccc(N(C)C)cc4)ccc3[nH]2)c1	0.58µM*	-8%	3%	nt	0.41µM*
Oc1ccc(-c2nc3ccccn3c2NCc2ccc3c(c2)OCO3)cc1	-2%	13%	-1%	-6%	-6%
COC(=O)c1ccccc1N/C=C1\CCc2c(c(C)nn2-c2ccccn2)C1=O	1%	10%	-1%	-8%	8.2µM*
O=C(CCS(=O)(=O)Cc1ccccc1)N1CCN(Cc2ccccc2)CC1	-6%	-12%	-6%	0%	10µM*
O=S(=O)(Nc1cccc(-c2ccc(N3CCCCCC3)nn2)c1)c1ccc(F)cc1	?	-16%	17%	0%	15µM*
Cc1ccnc(NC(c2cccnc2)c2ccc3cccnc3c2O)c1 (stereo not drawn)	3.3µM*	-40%	-5%	-7%	?
COc1ccc(-n2cc(C#N)c(=O)n(Cc3ccc(F)cc3)c2=O)cc1	13µM*	6%	4%	-3%	?
Cc1ccccc1CS(=O)(=O)c1cnc2ccccc2n1	?	-58%	0%	0%	18µM*
Cc1ccc(C)c(-n2[nH]c3c4c(ccc3c2=O)C(=O)c2ccccc2C4=O)c1	-1%	4%	1%	1%	18µM*
Cc1cc(C)cc(Nc2nc3ccccc3c(=O)[nH]2)c1	?	-6%	5%	2%	?
Cc1ccc(NC(=O)CN(C)C(=O)Cn2ncc(Cl)c(Cl)c2=O)cc1	?	-62%	1%	-9%	3.3µM*
COc1cccc(NC(=O)c2sc3nc(N4CCOCC4)c4c(c3c2N)CCCC4)c1	8%	0%	-2%	11%	2.3µM*
COc1ccc2c(c1)c(=O)oc1cc(OCC(=O)NC3CC3)ccc12	-8%	23%	-8%	4%	-2%
Cc1ccnc(NC(=O)C2CC(=O)N(Cc3ccccc3)C2)c1 (stereo not drawn)	113%	9%	-3%	10%	6%
O=C(COC(=O)/C=C/c1cccc(C(F)(F)F)c1)NCCN1C(=O)CSC1=O	12%	-18%	-3%	-4%	26µM*
CCc1ccccc1NC(=O)c1oc(=O)c2ccccc2c1-c1ccccc1	nt	nt	-3%	nt	nt

Compound activity (PubChem BioAssay)
